Source: PubChem BioAssay
Most compounds without a hit are left out; they make up all but 10% or so of the library.
PNC assembly inh – perinucleolar compartment assembly inhibition; AID 2417; PC3M PTB-GFP, PNC prevalence imaging, 16 h; active compounds read low; 140,000 compounds, 3.1% hits; activity change (PNC), negative = inhibition, % at 10 µM;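 active = readout at or below -70, meaning at least 70% loss of cells showing the perinucleolar compartment, a nuclear body marking cancer cells; inconclusive = readout between -30 and a set limit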;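 note: plate controls were DMSO wells for no effect and camptothecin positive control wells for full effect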
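Compounds are pinned in duplicate onto adhered PC3M cells stably expressing GFP-tagged PTB and incubated 16 h at 37 C. Cells are then fixed, nuclei stained with Hoechst, and PNC-positive cells counted.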
Luc counter – blocks Kinase-Glo luciferase, a counter-screen artifact; 200,000 compounds, 0.28% hits; Potency, µM (titrated, usually from 38.3 µM), inactives show top-dose activity change, negative = inhibition, actives largely listed as inhibitors; Q27757; Kinase-Glo luciferase, ATP luminescence, 8 min; active = well fitted inhibition curve with a large enough effect; inconclusive = small, poorly fitted or top-dose-only effect; note: potency is the fitted concentration of half-maximal effect; nearly all actives have a fitted effect of over 60% in size
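Kinase-Glo luciferase light output from ATP and luciferin was measured with 10 uM ATP, within the enzyme's linear range. Buffer: 50 mM imidazole pH 7.2, 50 mM KCl, 7 mM MgCl2, 0.01% Tween 20, 0.05% BSA; luminescence read after 8 min at ambient temperature.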
HPGD inh – HPGD (human) dehydrogenase inhibition. Potency, µM, for the others: top-dose activity change, negative = inhibition, most hits filed as inhibitors. P15428. purified HPGD, NADH fluorescence kinetic, PGE2 substrate. 150,000 compounds, 4.3% hits; note: potency is the fitted concentration of half-maximal effect
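NADH formation kinetics: reaction with 30 uM PGE2 and 1 mM NAD+ (final), 20 nM enzyme, Tris-HCl pH 8 with Tween 20, after 15 min compound preincubation at room temperature. Fluorescence change, last versus first of five reads.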
ALDH1A1 block – inhibitors of human aldehyde dehydrogenase 1A1; P00352; Purified ALDH1A1, NADH fluorescence, propionaldehyde substrate; Potency, µM (series often up to 75.3 µM), for inactives: top-dose activity, negative = inhibition, hits mostly inhibitors; 220,000 compounds, 7.3% hits; AID 1030;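 note: potency is the fitted concentration of half-maximal effect; plate controls were no enzyme wells and a reference inhibitor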
Target sequence (P00352 whole entry, looked up): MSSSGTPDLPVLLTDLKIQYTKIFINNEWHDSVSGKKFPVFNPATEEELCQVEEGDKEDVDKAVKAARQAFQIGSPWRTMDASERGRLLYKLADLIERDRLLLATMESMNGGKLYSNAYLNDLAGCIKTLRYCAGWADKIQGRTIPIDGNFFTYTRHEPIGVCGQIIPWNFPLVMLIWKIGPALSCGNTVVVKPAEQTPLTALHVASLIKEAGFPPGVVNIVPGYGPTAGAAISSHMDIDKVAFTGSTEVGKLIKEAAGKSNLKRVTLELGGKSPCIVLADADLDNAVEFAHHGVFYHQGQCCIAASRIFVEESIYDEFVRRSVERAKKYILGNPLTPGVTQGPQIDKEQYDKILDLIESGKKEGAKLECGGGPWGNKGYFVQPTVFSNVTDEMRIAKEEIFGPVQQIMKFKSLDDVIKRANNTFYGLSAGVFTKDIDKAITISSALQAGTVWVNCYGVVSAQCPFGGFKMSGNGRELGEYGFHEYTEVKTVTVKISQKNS
LMNA splice mod – changes lamin A minigene splicing in HeLa cells. HeLa LMNA splicing GFP/RFP minigene ratio, 48 h. Potency, µM (series often up to 46.1 µM), inactives show at the highest dose ratio change, negative = inhibition, usual class: inhibitors. 200,000 compounds, 0.01% hits; active = well fitted inhibition curve with a large enough effect in the signal ratio, with a control signal flat, not every such curve was filed as active; inconclusive = small, poorly fitted or top-dose-only effect, or effect the other way, or a change in a side signal; the % refers to the signal ratio; note: potency is the fitted concentration of half-maximal effect
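S3 HeLa stable clones carrying a lamin A-EGFP splicing minigene plus DsRed2 were seeded at 600 cells/well in Opti-MEM with 2% FBS, pin-dosed and incubated 48 h at 37°C. Acumen cytometry (488 nm) gave the GFP/RFP total-intensity ratio.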
* hit, by the source's call; ? = inconclusive; . = no result shown; [ ] = dose if it differs, or a comment. Unless noted, calls come from the whole dose curve; as a rule, active = well fitted inhibition curve with a large enough effect (not every such curve was filed as active); inconclusive = small, poorly fitted or top-dose-only effect, or another doubt; inactive = no such curve, though single readings can be large or run the other way. Unless noted, % is set by controls: 0 for no effect and ±100 for the full control effect.

SMILES | PNC assembly inh | Luc counter | HPGD inh | ALDH1A1 block | LMNA splice mod
CCCCn1c(SCC(=O)c2cc(OC)ccc2OC)nc2cc(S(N)(=O)=O)ccc21 | 4 | -3% | -7% | ? | 2%
CCOC(=O)c1c(C)n(C)c2ccc(O)c(CN3CCN(C)CC3)c12 | -16 | -1% | -8% | 18µM* | -5%
CCc1ccc(CCC(=O)Nc2nccs2)o1 | 28 | -1% | -28% | 18µM* | 5%
O=C(O)c1ccc(NC(CSCc2ccc(F)cc2)C(=O)O)c([N+](=O)[O-])c1 (stereo not given) | ? | -2% | -3% | 22µM* | 7%
CC(=O)Oc1cc2c(c(C)c1OC(C)=O)CC=C1[C@]3(C)CC[C@]4(C)CC[C@@](C)(C(=O)O)CC4[C@]3(C)CC[C@]12C (stereo not given in full) | . | -3% | -12% | -5% | ?
O=C(NCc1ccccn1)c1ccc2c(=O)n(CCc3ccccc3)c(=O)[nH]c2c1 | . | 3% | . | ? | 7%[46 µM]
O=[n+]1c2c(n([O-])c3cc(F)c(N4CCCC4)cc31)CCCC2 | ? | -10% | -12% | 20µM* | 4%
Cc1ccc(C(=O)NC(=S)Nc2ccccc2N2CCCC2)cc1[N+](=O)[O-] | 9 | -2% | -12% | 20µM* | ?
O=C(CN(Cc1ccco1)C(=O)CNS(=O)(=O)c1ccccc1)NCc1ccccc1 | ? | 1% | -19% | 14µM* | 6%
COc1cccc(CNC(=O)Cc2c(C(=O)O)c(C)cn2C)c1 | . | . | . | . | -1%[46 µM]
O=C(NNS(=O)(=O)c1ccc(Cl)cc1)c1cnn(-c2ccccc2)c1-n1cccc1 | 74 | -2% | -9% | 2µM* | 9%
COc1ccccc1N1CC(C(=O)Nc2cccc(C(=O)O)c2)CC1=O (stereo not given) | -9 | 10% | -8% | ? | 7%
O=c1c(CCc2ccccc2)nc2cnc(Oc3cccc(Cl)c3)nc2n1C[C@H]1CCCO1 | . | 0% | -4% | ? | .
CCOCCCNC(=O)C1CCC(CNS(=O)(=O)c2cccc3nsnc23)CC1 (stereo not given) | -10 | 0% | 25µM* | 3% | 3%
CCCOc1ccccc1C1CC(=O)Nc2cc3c(cc21)OCCO3 (stereo not given) | -116* | -4% | -12% | -10% | ?
CCC(Sc1nc2ccc(N)cc2s1)C(=O)Nc1nccs1 (stereo not given) | -22 | -1% | 25µM* | 7.9µM* | 0%
O=C(Cc1coc2ccc3ccccc3c12)Nc1nnc(C2CC2)s1 | -100* | . | . | -11% | ?
Cc1cccc(N2C(=O)CC(N3CCN(c4cccc(C(F)(F)F)c4)CC3)C2=O)c1 (stereo not given) | 32 | 10% | -20% | 28µM* | -6%
O=C1/C(=C/c2ccccc2)CCCc2ccccc21 | 23 | -5% | -1% | -9% | -7%
COc1cccc(OC)c1OCCCOc1ccc(C)cc1Br | 80 | -2% | 22µM* | 2% | ?
CCc1ccc(CNC(=O)Cn2nc(-c3ccc(Cl)cc3)ccc2=O)cc1 | . | . | . | . | -25%[46 µM]
C/C(=N\NC(=O)CNc1ccc(F)cc1)c1cc2ccccc2o1 | . | -1% | . | 11µM* | -4%[46 µM]
COc1ccccc1C1C2=C(CC(C)(C)CC2=O)Nc2nnnn21 (stereo not given) | ? | 0% | -12% | 25µM* | -12%
CC(=O)CC1(O)C(=O)N(Cc2ccccc2)c2ccccc21 (stereo not given) | 59 | 0% | -4% | ? | 10%
COc1ccc(C2C(C(=O)N3CCCCC3)CCC(=O)N2c2cc(OC)c(OC)c(OC)c2)cc1 (stereo not given) | -29 | 2% | -7% | 7% | 6%
CCOC(=O)c1sc(NC(=O)C2CC2)nc1C | -13 | -3% | -9% | 4% | 7%
O=C(Nc1ccc2c(c1)OCO2)Nc1ccc2c(c1)OCO2 | . | -4% | . | -4% | -1%[46 µM]
Brc1ccc(OCc2nnnn2-c2ccccc2)cc1 | . | 1% | . | ? | ?
O=C(COC(=O)c1ccc(Br)o1)Nc1ccc(S(=O)(=O)N2CCCC2)cc1 | -80* | 3% | -13% | ? | -3%
